From PubChem BioAssay
A number with no mark means an inactive call. The source made the active and inactive calls. Cut-off read from the data, not from the text of the source, unless noted: active = inhibition above about 30%; inactive = the rest.

Tests used:
[1] = target: Nuclear receptor coactivator 3 (Homo sapiens) (UniProt Q9Y6Q9); test: NCOA3 GAL4-fusion reporter inhibition – cell-based, luminescence, quadruplicate, confirmation (AID 588792;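 active = mean inhibition over 43.08%, the solvent-only control mean plus 3 SD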;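 note: 0% = DMSO treated cells and 100% = gossypol at 36 µM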); details: HEK293 GAL4-SRC3 luciferase reporter, at 3.6 µM, hits give high values
[2] = tested on: transactivating tegument protein VP16 (Human herpesvirus 1), Gal4-VP16 luciferase reporter; test: repression of VP16-driven luciferase reporter – cell-based, luminescence, high throughput, counter-screen for SRC3 inhibitor project (AID 588794); details: mammalian cells, at 3.6 µM, hits give high values
[3] = StAR promoter reporter inhibitors, counter-screen for LRH-1 inverse agonist project, cell-based, luminescence, high throughput (AID 651611; in the data active = inhibition above about 28%); details: StAR promoter luciferase reporter counterscreen, at 3.6 µM, hits give high values
[4] = target: Nuclear receptor subfamily 5 group A member 2 (Homo sapiens) (UniProt O00482); test: NR5A2 activity suppression in reporter cells – cell-based, luminescence, confirmation (AID 651613; in the data active = inhibition above about 42%;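 note: HEK293T cells co-transfected with LRH-1 and StAR promoter luciferase reporter; 0% = vehicle wells and 100% = parental cells lacking receptor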); details: cell-based LRH-1 luciferase reporter, inverse agonism; at 3.6 µM; hits give high values
[5] = target: Steroidogenic factor 1 (Homo sapiens) (UniProt Q13285); test: inverse agonism at SF1 nuclear receptor – cell-based, luminescence, high throughput, counter-screen for LRH-1 inverse agonist project (AID 651614; in the data active = inhibition above about 44%;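 note: cells cotransfected with StAR promoter reporter and SF1 expression vector; 0% = vehicle on cells with receptor and 100% = vehicle on cells lacking receptor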); details: cell-based SF1 luciferase reporter, at 3.6 µM, hits give high values
[6] = compounds suppressing VP16-driven luciferase signal – cell-based, luminescence, high throughput, counter-screen for LRH-1 inverse agonist project (AID 651615; in the data active = inhibition above about 33%); details: Gal4-VP16 luciferase reporter cells, at 3.6 µM, hits give high values
[7] = tested on: transactivating tegument protein VP16 (Human herpesvirus 1); test: compounds suppressing VP16-driven luciferase signal – cell-based, luminescence, single concentration, counter-screen for SRC2 inhibitor project (AID 652007; in the data active = inhibition above about 36%); details: cell-based VP16 transactivation luciferase reporter, at 8.9 µM, hits give high values
[8] = target: Nuclear receptor coactivator 2 (Homo sapiens) (UniProt Q15596); test: inhibition of GAL4-SRC2 driven luciferase expression – cell-based, luminescence, HEK293, triplicate, confirmation (AID 652008;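 active = mean inhibition above 46.5%, the solvent-only control mean plus 3 SD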;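 note: 0% = DMSO-treated cells and 100% = Gossypol at 36 µM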); details: HEK293 GAL4-SRC2 luciferase reporter, at 8.9 µM, hits give high values
Sequence of Nuclear receptor coactivator 2 (Homo sapiens) (Q15596 whole entry, looked up, the tested form may be a part): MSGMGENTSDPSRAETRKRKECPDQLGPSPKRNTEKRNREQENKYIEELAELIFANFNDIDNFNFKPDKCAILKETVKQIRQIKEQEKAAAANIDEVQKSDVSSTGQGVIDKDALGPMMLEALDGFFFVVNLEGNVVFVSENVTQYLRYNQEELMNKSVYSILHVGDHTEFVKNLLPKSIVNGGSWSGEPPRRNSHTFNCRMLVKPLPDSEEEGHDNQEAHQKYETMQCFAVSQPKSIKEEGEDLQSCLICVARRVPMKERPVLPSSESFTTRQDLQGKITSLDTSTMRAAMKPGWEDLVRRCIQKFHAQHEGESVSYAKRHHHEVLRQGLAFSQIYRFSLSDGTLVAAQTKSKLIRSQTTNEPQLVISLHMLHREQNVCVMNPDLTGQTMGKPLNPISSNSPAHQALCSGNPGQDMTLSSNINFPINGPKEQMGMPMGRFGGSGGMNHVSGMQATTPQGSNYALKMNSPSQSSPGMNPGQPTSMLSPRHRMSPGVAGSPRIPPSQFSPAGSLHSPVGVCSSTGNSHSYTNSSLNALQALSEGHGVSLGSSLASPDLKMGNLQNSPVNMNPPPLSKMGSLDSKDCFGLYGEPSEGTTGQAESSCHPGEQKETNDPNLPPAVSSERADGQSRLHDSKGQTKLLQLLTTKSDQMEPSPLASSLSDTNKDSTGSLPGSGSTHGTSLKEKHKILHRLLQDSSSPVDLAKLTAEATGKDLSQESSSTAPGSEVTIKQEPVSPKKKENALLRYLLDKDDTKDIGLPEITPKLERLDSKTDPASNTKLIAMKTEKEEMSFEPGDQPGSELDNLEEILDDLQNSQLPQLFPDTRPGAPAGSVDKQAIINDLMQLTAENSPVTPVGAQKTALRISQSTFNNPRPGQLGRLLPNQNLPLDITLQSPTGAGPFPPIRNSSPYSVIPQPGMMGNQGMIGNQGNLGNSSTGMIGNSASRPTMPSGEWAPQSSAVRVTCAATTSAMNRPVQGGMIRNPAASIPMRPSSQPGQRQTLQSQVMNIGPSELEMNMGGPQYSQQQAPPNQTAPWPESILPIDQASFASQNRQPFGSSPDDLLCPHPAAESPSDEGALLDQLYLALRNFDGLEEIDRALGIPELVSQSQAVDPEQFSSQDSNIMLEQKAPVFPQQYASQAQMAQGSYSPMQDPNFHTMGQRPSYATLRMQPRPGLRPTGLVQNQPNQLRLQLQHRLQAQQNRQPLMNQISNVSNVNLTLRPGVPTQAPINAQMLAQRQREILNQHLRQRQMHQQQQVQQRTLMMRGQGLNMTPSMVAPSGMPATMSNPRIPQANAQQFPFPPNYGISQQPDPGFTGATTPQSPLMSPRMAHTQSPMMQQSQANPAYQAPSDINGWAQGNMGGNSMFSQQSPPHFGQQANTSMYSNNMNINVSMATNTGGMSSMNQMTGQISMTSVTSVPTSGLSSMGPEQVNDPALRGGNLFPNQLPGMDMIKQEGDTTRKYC

Sequence of Nuclear receptor coactivator 3 (Homo sapiens) (Q9Y6Q9 whole entry, looked up, the tested form may be a part): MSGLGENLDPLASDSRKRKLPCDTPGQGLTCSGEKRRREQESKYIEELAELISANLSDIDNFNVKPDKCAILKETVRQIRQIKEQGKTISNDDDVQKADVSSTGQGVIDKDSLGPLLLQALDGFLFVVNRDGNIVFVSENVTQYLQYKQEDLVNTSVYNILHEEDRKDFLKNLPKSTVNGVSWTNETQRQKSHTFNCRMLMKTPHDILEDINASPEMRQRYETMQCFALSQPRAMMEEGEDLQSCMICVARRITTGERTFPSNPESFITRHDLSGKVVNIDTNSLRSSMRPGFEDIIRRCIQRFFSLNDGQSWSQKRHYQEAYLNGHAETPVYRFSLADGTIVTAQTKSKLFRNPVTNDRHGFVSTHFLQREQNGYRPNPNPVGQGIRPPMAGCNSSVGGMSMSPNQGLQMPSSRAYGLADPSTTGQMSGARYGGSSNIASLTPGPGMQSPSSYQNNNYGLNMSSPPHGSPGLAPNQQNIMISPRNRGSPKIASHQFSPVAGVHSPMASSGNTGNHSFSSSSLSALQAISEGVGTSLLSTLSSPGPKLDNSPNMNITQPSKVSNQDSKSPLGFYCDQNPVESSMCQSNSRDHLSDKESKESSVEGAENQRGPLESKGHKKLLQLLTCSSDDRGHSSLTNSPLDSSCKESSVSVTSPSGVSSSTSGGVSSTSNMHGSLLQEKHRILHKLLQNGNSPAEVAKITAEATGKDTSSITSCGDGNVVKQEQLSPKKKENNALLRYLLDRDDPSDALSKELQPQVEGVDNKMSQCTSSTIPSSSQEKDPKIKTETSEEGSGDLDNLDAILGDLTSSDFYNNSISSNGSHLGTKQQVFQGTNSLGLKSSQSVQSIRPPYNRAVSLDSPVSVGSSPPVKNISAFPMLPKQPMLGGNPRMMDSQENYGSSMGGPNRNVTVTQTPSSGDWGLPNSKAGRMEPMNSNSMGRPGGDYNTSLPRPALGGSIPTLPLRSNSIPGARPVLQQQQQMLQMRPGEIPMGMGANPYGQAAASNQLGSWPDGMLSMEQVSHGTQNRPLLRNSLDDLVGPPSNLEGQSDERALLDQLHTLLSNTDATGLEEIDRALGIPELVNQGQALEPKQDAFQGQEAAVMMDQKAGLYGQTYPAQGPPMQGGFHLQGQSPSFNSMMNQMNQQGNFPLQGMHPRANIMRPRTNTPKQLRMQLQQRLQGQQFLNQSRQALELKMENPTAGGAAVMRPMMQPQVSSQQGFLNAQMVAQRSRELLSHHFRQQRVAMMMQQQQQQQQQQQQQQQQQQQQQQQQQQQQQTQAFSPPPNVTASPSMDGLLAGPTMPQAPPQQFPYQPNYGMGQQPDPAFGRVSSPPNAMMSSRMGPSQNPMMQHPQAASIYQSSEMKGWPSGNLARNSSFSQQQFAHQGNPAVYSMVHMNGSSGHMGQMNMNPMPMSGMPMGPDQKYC
Sequence of Nuclear receptor subfamily 5 group A member 2 (Homo sapiens) (O00482 whole entry, looked up): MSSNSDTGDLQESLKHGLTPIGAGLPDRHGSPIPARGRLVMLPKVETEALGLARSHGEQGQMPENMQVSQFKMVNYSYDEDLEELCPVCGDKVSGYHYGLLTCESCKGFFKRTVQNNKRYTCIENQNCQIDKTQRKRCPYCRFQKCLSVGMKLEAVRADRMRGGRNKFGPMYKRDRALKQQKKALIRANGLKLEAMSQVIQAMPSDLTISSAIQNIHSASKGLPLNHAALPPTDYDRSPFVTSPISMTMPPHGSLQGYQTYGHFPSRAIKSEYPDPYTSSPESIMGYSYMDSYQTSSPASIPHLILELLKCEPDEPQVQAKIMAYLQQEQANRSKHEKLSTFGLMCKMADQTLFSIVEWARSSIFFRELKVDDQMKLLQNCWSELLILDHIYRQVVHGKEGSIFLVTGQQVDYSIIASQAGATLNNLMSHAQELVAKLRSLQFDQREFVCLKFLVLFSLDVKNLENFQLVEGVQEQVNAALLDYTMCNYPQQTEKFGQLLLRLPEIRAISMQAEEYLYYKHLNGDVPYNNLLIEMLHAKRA
Sequence of Steroidogenic factor 1 (Homo sapiens) (Q13285 whole entry, looked up, the tested form may be a part): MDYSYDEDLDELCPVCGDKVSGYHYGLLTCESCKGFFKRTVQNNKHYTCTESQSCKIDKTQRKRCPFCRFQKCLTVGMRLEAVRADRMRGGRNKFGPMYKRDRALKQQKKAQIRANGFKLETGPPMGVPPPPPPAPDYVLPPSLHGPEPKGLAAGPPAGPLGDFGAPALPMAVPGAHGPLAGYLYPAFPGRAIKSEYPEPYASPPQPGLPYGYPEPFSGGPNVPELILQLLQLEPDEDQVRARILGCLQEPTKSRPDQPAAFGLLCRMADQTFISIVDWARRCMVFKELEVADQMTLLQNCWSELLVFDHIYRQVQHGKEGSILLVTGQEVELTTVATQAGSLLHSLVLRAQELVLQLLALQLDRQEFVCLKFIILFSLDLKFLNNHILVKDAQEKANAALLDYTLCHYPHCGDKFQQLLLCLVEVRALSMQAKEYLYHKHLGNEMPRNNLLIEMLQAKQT

SMILES: CCCCCc1ccc(OCCCC[n+]2ccccc2)c(CCCCC)c1
- inhibition [1]: 20.9%
- inhibition [2]: 20.9%
- inhibition [3]: 3.96%
- inhibition [4]: 41.8% (active)
- inhibition [5]: 37.9%
- inhibition [6]: 42.3% (active)

SMILES: Cc1cc(C)c[n+](C(C)C(=O)c2ccc(-c3ccccc3)cc2)c1 (centres undefined)
- inhibition [1]: 16.9%
- inhibition [2]: 40.2% (active)
- inhibition [3]: 29.7% (active)
- inhibition [4]: 81.4% (active)
- inhibition [5]: 66.4% (active)
- inhibition [6]: 64.2% (active)

SMILES: COc1cc(/C=C/C(=O)c2ccc(C)cc2)ccc1OCC#N
- inhibition [1]: 31.2%
- inhibition [2]: 41.2% (active)
- inhibition [3]: 23.6%
- inhibition [4]: 29.3%
- inhibition [5]: 36.5%
- inhibition [6]: 44.4% (active)
- inhibition [7]: 28%
- inhibition [8]: 29.4%

SMILES: O=C(OCC12CC3CC(CC(C3)C1)C2)c1ccc(NCc2cc(O)ccc2O)cc1
- inhibition [1]: 88.3% (active)
- inhibition [2]: 47.5% (active)
- inhibition [3]: 48.6% (active)
- inhibition [4]: 56.9% (active)
- inhibition [5]: 67.2% (active)
- inhibition [6]: 72.7% (active)
- inhibition [7]: 97% (active)
- inhibition [8]: 96.5% (active)

SMILES: Cc1cc(C)c(S(=O)(=O)/N=C2\C=C(Nc3ccc(C(=O)O)cc3)C(=O)c3ccccc32)c(C)c1
- inhibition [1]: 12.8%
- inhibition [2]: 11.8%
- inhibition [3]: 40.8% (active)
- inhibition [4]: 61.8% (active)
- inhibition [5]: 61% (active)
- inhibition [6]: 43.8% (active)
- inhibition [7]: 6.44%
- inhibition [8]: 1.79%

SMILES: C/C(=N\NC(N)=S)C12CC3CC(CC(C3)C1)C2
- inhibition [1]: 41.6%
- inhibition [2]: 32.8% (active)
- inhibition [3]: 20.4%
- inhibition [4]: 66.1% (active)
- inhibition [5]: 71.4% (active)
- inhibition [6]: 48.1% (active)
- inhibition [7]: 9.52%
- inhibition [8]: 26.9%
